ClpP mod – qHTS Assay for Activators of ClpP | purified B. subtilis ClpP, FRET peptide cleavage, 20 min | Potency, µM (doses to about 57.5 µM) | 340,000 tested, 1.9% active | AID 651965, 2013; active = well fitted falling curve with a large enough effect; inconclusive = small, poorly fitted or top-dose-only effect; inactive = no such curve, though single readings can be large or run the other way; also: the source files actives as falling curves though it sought activators and does not explain the sign; nearly all actives have a fitted effect of over 65% in size
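Buffer: 100 mM Tris/HCl pH8, 100 mM KCl, 0.05% low protease BSA, 2.5% glycerol, 0.01% Tween-20. ClpP 10 microg/mL final; 20 min RT; delta FRET normalized to ADEP and DMSO controls.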
TDP1 cell noCPT – qHTS for Inhibitors of human tyrosyl-DNA phosphodiesterase 1 (TDP1): qHTS in cells in absence of CPT | DT40 Tdp1-/- hTDP1 cells, no CPT, ATP luminescence, 48 h | Potency, µM (top dose mostly 46.2 µM), actives largely listed as inhibitors | 420,000 tested, 15% active; also: nearly all actives have a fitted effect of over 55% in size
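Camptothecin absent (DMSO only). Human TDP1-complemented DT40 knockout cells, 400 cells/well, 37 °C for minimum 48 hr; ATP measured via CellTiter-Glo, 30 min dark incubation, luminescence.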
DT40 TDP1 CPT – qHTS for Inhibitors of human tyrosyl-DNA phosphodiesterase 1 (TDP1): qHTS in cells in presence of CPT; Potency, µM (doses to about 46.2 µM), actives largely listed as inhibitors; 420,000 tested, 12% active; chicken DT40 Tdp1-/-;hTDP1 cells + 20 nM CPT, ATP luminescence, 48 h; also: nearly all actives have a fitted effect of over 55% in size
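Cell growth measured by CellTiter-Glo luminescence after a minimum 48 h, 37 C compound exposure with 20 nM CPT in Tdp1-knockout DT40 cells stably expressing hTDP1, seeded 400/well; qHTS titration format.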
TDP1 block – qHTS Assay for Inhibitors of Tyrosyl-DNA Phosphodiesterase (TDP1). Tyrosyl-DNA phosphodiesterase 1 (Homo sapiens), Q9NUW8. recombinant TDP1, AlphaScreen DNA substrate cleavage. Potency, µM (titrated, usually from 130 µM), most hits filed as inhibitors. 350,000 tested, 0.28% active. AID 485290, 2010; also: nearly all actives have a fitted effect of over 40% in size
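Compounds were preincubated with Tdp1 (1 nM final) for 15 min at room temperature before substrate (15 nM final) started a 5 min reaction; beads (10 ug/ml final) were then added for 10 min before AlphaScreen detection.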
Hits are given with their value; n = inactive; u = inconclusive; x = not tested or not shown; ! = a repeat was not active; [ ] = remark or other dose. Hits are enriched below; roughly 17% of the tested compounds scored in any of these assays. Unless noted, calls follow the shape of the dose curve; as a rule, active = well fitted curve in the direction sought with a large enough effect; inconclusive = small, poorly fitted or top-dose-only effect, or another doubt; inactive = no such curve, though single readings can be large; an effect the other way counts as inactive or inconclusive.

SMILES	ClpP mod	TDP1 cell noCPT	DT40 TDP1 CPT	TDP1 block
COCCn1c(C)cc(C(=O)CSc2nnc3ccccn23)c1C	n	n	n	n
CCC1CSC(Nc2ccc(C(=O)/C=C/c3cccc(C)c3)cc2)=N1 (stereo not given)	n	15µM	16µM	n
CN(CC(=O)O)c1ccc(/C=C/c2ccnc3ccccc23)cc1	n	20µM	11µM	x
OC(CNc1ncnc2sccc12)c1ccccc1 (stereo not given)	x	5.2µM	4.1µM	n
O=C1c2ccccc2C(=O)N1CSc1nnc2c3ccccc3n(CCc3ccccc3)c2n1	n	21µM	u	n
Fc1ccc(CNc2ccc(N3CCN(Cc4ccccc4)CC3)cc2)cc1	x	u	u	n
O=C(NCc1cccs1)c1ccc(CSc2nc3cccnc3n2Cc2ccccc2)cc1	n	15µM	u	n
O=C(c1cccc(S(=O)(=O)N2CCN(c3ccc(F)cc3)CC2)c1)N1CCN(c2ccccc2O)CC1	n	u	u	x
Cc1cc2c(cc1S(=O)(=O)CCC(=O)N1CC(C)CC(C)C1)OCC(=O)N2 (stereo not given)	n	n	n	x
NC(=O)c1ncn([C@@H]2O[C@H](CNCc3cnc(N4CCOCC4)nc3)[C@@H](O)[C@H]2O)n1	n	n	n	x
COc1ccc(CN(C)CC(=O)Nc2ccc(N3CCOCC3)cc2)cc1OC	n	n	n	n
CCCCCCn1c(=O)n2n(c1=O)[C@@H]1CN(S(=O)(=O)c3ccc(C)cc3)C[C@]1(O)[C@@H](OC(=O)NCc1ccccc1)C2	n	u	u	x
Cc1cccc(NC(=O)CSc2cn(CC(=O)N3CCCC3)c3ccccc23)c1C	n	u	n	n
CCN(CC)CCn1c(NCc2ccc3c(c2)OCO3)nc2ccccc21	n	16µM	13µM	n
COc1ccc(S(=O)(=O)Nc2ccc(Cc3ccncc3)cc2)cc1OC	n	15µM	12µM	n
CCCc1nc2c(C)cc(Br)cn2c1Cc1ccc(C)cc1	n	u	u	x
CN(C)C(=O)c1ccc(-c2ccc3ncnc(NC4CC4)c3c2)cc1	x	u	n	x
COc1ccc(-n2cnc3c(c2=N)C(c2cccc(OC)c2)c2c(ccc4ccccc24)O3)cc1 (stereo not given)	x	x	x	n
COc1ccc(S(=O)(=O)N(C)C)cc1NCC(=O)Nc1ccc(Br)cc1F	n	29µM	13µM	n
COc1ccc2c(CNCc3cccs3)c(C(=O)O)n(Cc3cccc(F)c3)c2c1	n	u	n	n
O=C(c1cc(C2CCCCN2C(=O)OCCF)on1)N1CCOCC1 (stereo not given)	n	n	n	x
O=C(CCNC(=O)C1CCN(S(=O)(=O)c2ccc(F)cc2)CC1)Nc1ccccc1	n	n	n	n
Nn1c(SCC(=O)Nc2cc(S(=O)(=O)N3CCOCC3)ccc2Cl)nnc1-c1cccnc1	n	n	n	n
CN(C)c1ccc(-c2ccnc3c2CC(C)(C(=O)NCc2ccc(F)c(F)c2)O3)cc1 (stereo not given)	n	9.2µM	9.2µM	x
CC1=CC2C(C(O)CC3(C)C2CC(C)C32OCOC23COCO3)C2(C)C/C(=C\O)C(=O)C=C12 (stereo not given)	n	2.6µM	1.6µM	x
SMILES	ClpP mod	TDP1 cell noCPT	DT40 TDP1 CPT	TDP1 block
CCOC(=O)c1cnc2ccc(OCC)cc2c1N1CCN(c2ccccc2OC)CC1	n	12µM	u	n
CCCNC(=O)C1(C)CCCN(Cc2cccc(Oc3ccccc3)c2)C1 (stereo not given)	n	u	u	x
Cc1ccc(C(C#N)c2ccc3c(C(F)(F)F)cc(C(F)(F)F)nc3n2)cc1 (stereo not given)	n	18µM	26µM	n
CCN1CCN(C(=O)c2sc3ncnc(NCC4CCCO4)c3c2C)CC1 (stereo not given)	x	n	n	x
O=c1[nH]c2c(-c3nc(-c4ccc(Cl)cc4)cs3)c(O)cn2c2ccccc12	n	2.8µM	4µM	x
Cn1c(SCc2ccc(F)cc2)nc2ccc(C(=O)NCc3cccc(Cl)c3)cc21	n	u	16.4µM	n
Cc1ccc(CN2C3=NCCN3c3ccccc32)cc1	x	u	u	n
CCN(Cc1ccncc1)C(=O)c1cc(COc2ccc(OC)cc2Cl)on1	n	u	16µM	n
O=C(Nc1ccc(NC(=O)c2cccs2)cc1)c1cccs1	x	n	n	x
COC(=O)c1ccc2nc(-c3ccc(C)cc3)c(Cc3cccc(F)c3)n2c1	u	21µM	21µM	x
CC(=O)N1CCN(C(=O)CCNS(=O)(=O)c2ccc(Br)cc2)CC1	n	n	n	n
CC(C)(C)c1ccc(C(=O)N2CCC(C(=O)c3ccccc3)CC2)cc1	n	21µM	18µM	x
COc1ccccc1N1CCN(C(=S)Nc2cccc(C)c2)CC1	x	23.1µM	23.1µM	n
O=S(=O)(NNc1ncc(C(F)(F)F)cc1Cl)c1ccccc1	n	u	16µM	n
CCCCN(C)C(=O)CCC(=O)Nc1ccc2nc(N3CCOCC3)cc(C)c2c1	7.9µM	u	n	n
Cc1nnc(SCc2nc3scc(-c4ccccc4)c3c(=O)[nH]2)s1	n	n	n	n
O=C(COC(=O)c1ccc(=O)[nH]c1)Nc1cccc(S(=O)(=O)N2CCOCC2)c1	n	n	n	n
Cc1ccc(OCC(=O)NNC(=O)c2cccnc2)cc1C	x	n	n	n
Cc1c(C(=O)Nc2ccc3c(c2)OCCO3)sc2ncnc(N3CCCCC3C)c12 (stereo not given)	n	15µM	u	n
CCC1CCCCN1CCCNC(=O)c1ccc2c(=O)n(CCOC)c(=O)[nH]c2c1 (stereo not given)	x	n	n	n
COc1ccc(C(=O)Nc2cc(-c3nn4c(C)nnc4s3)ccc2C)cc1	n	n	n	n
Cc1nc2c(C)cccc2c2c1CCN2c1ccccc1F	x	21µM	15µM	x
O=C1/C(=C/c2ccccc2)NC(=S)N1C(c1ccccc1)c1ccccc1	n	5.8µM	4.6µM	n
C=CCn1c(SCC(=O)c2ccc(O)c(O)c2)nnc1-c1ccc(C)cc1	n	u	16µM	n
Cc1nc2ccccc2nc1C	n	n	n	x
SMILES	ClpP mod	TDP1 cell noCPT	DT40 TDP1 CPT	TDP1 block
Cc1cccc(-n2ncc3c(NCCN4CCOCC4)ncnc32)c1	n	u	n	n
Cc1ccccc1NC(=O)c1c(C)oc2ccc(O)c(CN(C)Cc3ccccc3)c12	n	6.5µM	8.2µM	n
COC(=O)c1ccc(OCC2c3cc(OC)c(OC)cc3CCN2C(=O)Cc2ccc(OC)cc2)cc1 (stereo not given)	n	21µM	u	n
CCCNC(=O)C1(C)CCCN(Cc2ccc(-c3ccccc3)cc2)C1 (stereo not given)	n	5.8µM	6.5µM	x
CCN(CC)CCN(C(=O)CCOc1ccccc1)c1nc2c(F)cc(F)cc2s1	x	18µM	u	n
CC(C)(C)CC(=O)Nc1cccc2c1CCCC2	n	n	n	n
CCCC(NCC(=O)Nc1cc(S(=O)(=O)N2CCOCC2)ccc1OC)c1ccccc1 (stereo not given)	n	15µM	16µM	n
CCc1ccc(NC(=O)CSc2nc3c(sc4ccccc43)c(=O)n2CCCOC)cc1	n	u	u	n
O=C(O)c1ccccc1Nc1ccc(CCc2ccc(Cl)c(Cl)c2)cc1	x	x	x	n
CCc1ccc(NC(=O)C(=O)NCCN2CCN(C(=O)c3ccc(OC)cc3)CC2)cc1	n	13µM	u	x

From PubChem
